Compounds without any hit were thinned out: in the full panel of roughly 83,000, 20% have a hit.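 Single-dose data. Exposure time 48 hours. Values below 10 considered active.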 Active and inactive are the calls of the source.
Assays:
Test in all cases: NCI-60 one-dose screen, 48 h (100 = growth as untreated, 0 = no growth, -100 = all killed)
Settings in all cases: 10 µM unless noted
T-47D breast = test system: T-47D breast
BT-549 breast = test system: BT-549 breast
MDA-MB-435 melanoma = test system: MDA-MB-435 melanoma
SW-620 colon = test system: SW-620 colon
MCF7 breast = test system: MCF7 breast
HCT-116 colon = test system: HCT-116 colon
HCC-2998 colon = test system: HCC-2998 colon
KM12 colon = test system: KM12 colon

Measured: growth

N#CC1=C(c2ccc(Cl)cc2)Nc2c(c(-c3ccc(Cl)cc3)nn2-c2ccccc2)C12C(=O)Nc1ccc(Cl)cc12 (stereo not given)
inactive: T-47D breast 42.3% | BT-549 breast 31.7% | MDA-MB-435 melanoma 55.1% | SW-620 colon 54.8% | MCF7 breast 33.2% | HCT-116 colon 26.1% | HCC-2998 colon 69.1% | KM12 colon 27.7%

Cn1c(=O)c2c(nc(NC3=NS(=O)(=O)c4ccccc43)n2CC(=O)N2CCc3ccccc32)n(C)c1=O
inactive: T-47D breast 91.3% | BT-549 breast 91.7% | MDA-MB-435 melanoma 101% | SW-620 colon 95.2% | MCF7 breast 103% | HCT-116 colon 97.9% | HCC-2998 colon 96.9% | KM12 colon 107%

COc1ccc(-c2ccc3cnc4sc(-c5ccc(OC)cc5)nc4c3n2)cc1
inactive: T-47D breast 76.3% | BT-549 breast 108% | MDA-MB-435 melanoma 101% | SW-620 colon 112% | MCF7 breast 78% | HCT-116 colon 94.5% | HCC-2998 colon 93.1% | KM12 colon 89.1%

O=C1c2cc(Cl)ccc2S(=O)(=O)c2c(NCCCNCCO)nc3ccccc3c21
active: T-47D breast -60% | MDA-MB-435 melanoma 2.67% | SW-620 colon -74.6% | MCF7 breast -16.2% | HCT-116 colon -78%
inactive: BT-549 breast 21.7% | HCC-2998 colon 78.5% | KM12 colon 20.1%

O=c1oc2ccccc2cc1C1=NN=C(SCc2ccccc2)SC1
inactive: T-47D breast 85.5% | BT-549 breast 102% | MDA-MB-435 melanoma 107% | SW-620 colon 106% | MCF7 breast 94.3% | HCT-116 colon 99.1% | HCC-2998 colon 109% | KM12 colon 99.7%

O=C(Cn1c2c(c3ccccc31)CCCC2)Nc1ccc(-c2nc3ccccc3s2)cc1
inactive: T-47D breast 80.1% | BT-549 breast 115% | MDA-MB-435 melanoma 104% | SW-620 colon 109% | MCF7 breast 30.8% | HCT-116 colon 125% | HCC-2998 colon 108% | KM12 colon 101%

N#Cc1c(-c2ccc(Cl)cc2)nc(SCC(=O)NC2=NN=C(c3ccccc3)CS2)[nH]c1=O
inactive: T-47D breast 41.4% | BT-549 breast 91.3% | MDA-MB-435 melanoma 29.5% | SW-620 colon 91.6% | MCF7 breast 47.8% | HCT-116 colon 80.6% | HCC-2998 colon 89.6% | KM12 colon 83.8%

COc1ccc(/C=N/C2=C(C#N)C(c3cccc(Cl)c3)c3c(ccc4ccccc34)O2)cc1 (stereo not given)
inactive: T-47D breast 36.7% | BT-549 breast 29.3% | SW-620 colon 23.7% | MCF7 breast 11.1% | HCT-116 colon 21.8% | HCC-2998 colon 65.4% | KM12 colon 24.9%
active: MDA-MB-435 melanoma -36%

O=S(=O)(Nc1cc(Br)c(O)c2ccccc12)c1ccc(F)cc1
active: T-47D breast 6.12% | MDA-MB-435 melanoma -90.4%
inactive: BT-549 breast 100% | SW-620 colon 104% | MCF7 breast 49.1% | HCT-116 colon 51% | HCC-2998 colon 97.8% | KM12 colon 86.4%

Nc1c(C(=O)Nc2ccncc2)sc2nc3c(cc12)CCCCCC3
inactive: T-47D breast 49.9% | BT-549 breast 69.4% | MDA-MB-435 melanoma 96% | SW-620 colon 103% | MCF7 breast 78.5% | HCT-116 colon 65.5% | HCC-2998 colon 94.1% | KM12 colon 80.7%

Nc1nc2c([nH]1)c1[nH]c3ccccc3c1c1[nH]c3ccccc3c21
active: MDA-MB-435 melanoma 1.06% | SW-620 colon -31.5% | HCT-116 colon -47.9% | HCC-2998 colon -70.6%
inactive: T-47D breast 32.4% | BT-549 breast 64.6% | MCF7 breast 13.6% | KM12 colon 39.5%

N#CCSc1nnc2n(Cc3ccccc3)c(=O)c3c4c(sc3n12)CCCC4
inactive: T-47D breast 111% | BT-549 breast 98.7% | MDA-MB-435 melanoma 107% | SW-620 colon 109% | MCF7 breast 98.9% | HCT-116 colon 92.7% | HCC-2998 colon 105% | KM12 colon 101%

N#CC1C=CN(CC(N)=O)c2ccc3cccnc3c21 (stereo not given)
inactive: T-47D breast 90.9% | BT-549 breast 102% | MDA-MB-435 melanoma 102% | SW-620 colon 104% | MCF7 breast 85.8% | HCT-116 colon 94.8% | HCC-2998 colon 106% | KM12 colon 105%

COCCn1cc(-c2nc(-c3cc4cccnc4n3CCOC)cs2)c2cc(OC)ccc21
active: T-47D breast -10.5% | MCF7 breast 5.4%
inactive: BT-549 breast 57% | MDA-MB-435 melanoma 91.4% | SW-620 colon 49% | HCT-116 colon 43% | HCC-2998 colon 28% | KM12 colon 11.8%

O=C1CC(N2C(=O)/C(=C/C(Cl)=C\c3ccc([N+](=O)[O-])cc3)SC2=S)C(=O)N1c1ccc(Cl)cc1 (stereo not given)
active: BT-549 breast -1.71% | MDA-MB-435 melanoma 3.02% | SW-620 colon 3.41% | HCT-116 colon 8.7% | HCC-2998 colon -22.9%
inactive: T-47D breast 36.3% | MCF7 breast 18.1% | KM12 colon 12.4%

CC[C@@H](C(=O)[C@@H](C)[C@@H](O)[C@H](C)[C@@H]1O[C@@H]([C@@H](CC)C(=O)NCCc2ccc(F)cc2)CC[C@@H]1C)C1O[C@]2(C=CC(=O)[C@]3(CC[C@@](C)([C@H]4CC[C@](O)(CC)[C@H](C)O4)O3)O2)[C@H](C)C[C@@H]1C (stereo not given in full)
inactive: T-47D breast 15% | BT-549 breast 54.1% | MDA-MB-435 melanoma 39.3% | SW-620 colon 40.4% | MCF7 breast 18.4% | HCT-116 colon 16.9% | HCC-2998 colon 63.8% | KM12 colon 42.6%

O=C(CN1C(=O)CCC1=O)Nc1ncc(Cc2ccc(F)cc2)s1
inactive: T-47D breast 103% | BT-549 breast 97.5% | MDA-MB-435 melanoma 102% | SW-620 colon 102% | MCF7 breast 92.4% | HCT-116 colon 104% | HCC-2998 colon 92.5% | KM12 colon 103%

CN1CCN(c2ccc(NC(=O)c3nc4ccc5[nH]ncc5c4c4c3CCCC4)cc2C(F)(F)F)CC1
inactive: T-47D breast 66.5% | BT-549 breast 90.6% | MDA-MB-435 melanoma 29.7% | MCF7 breast 24.6% | HCC-2998 colon 21.1% | KM12 colon 37.9%
active: SW-620 colon 5% | HCT-116 colon 2.82%

CCCNC(=O)Oc1ccc(/C(=C(/C)Cc2ccc(OC)cc2)c2ccc(OCCCN(C)C)cc2)cc1
inactive: T-47D breast 70.2% | BT-549 breast 91.6% | MDA-MB-435 melanoma 80.3% | SW-620 colon 97.1% | MCF7 breast 36.3% | HCT-116 colon 59.5% | HCC-2998 colon 77.7% | KM12 colon 84.1%

O=C(c1cc2ccccc2o1)c1nn(-c2ccccc2)/c(=N/N=Cc2cn(-c3ccccc3)nc2-c2cc3ccccc3oc2=O)s1
inactive: T-47D breast 92.9% | BT-549 breast 108% | MDA-MB-435 melanoma 81.1% | SW-620 colon 97.1% | MCF7 breast 83.1% | HCT-116 colon 89.8% | HCC-2998 colon 104% | KM12 colon 96.5%

COc1cc(CNC(=O)/C=C/C=C/c2ccc3c(c2)OCO3)ccc1OCc1cn(-c2ccc(C)c(C)c2)nn1
inactive: T-47D breast 80.5% | BT-549 breast 88.3% | MDA-MB-435 melanoma 76.9% | SW-620 colon 92.1% | MCF7 breast 81.9% | HCT-116 colon 75.2% | HCC-2998 colon 98% | KM12 colon 84%

COc1cccc([C@H]2c3[nH]c4ccccc4c3C[C@H]3C(=O)N(CCCCCCC(=O)NO)CC(=O)N23)c1
inactive: T-47D breast 31.5% | BT-549 breast 77.9% | MDA-MB-435 melanoma 61.2% | SW-620 colon 57.4% | MCF7 breast 53.7% | HCT-116 colon 35.3% | HCC-2998 colon 68.2% | KM12 colon 78.9%

COC(=O)c1ccc2c(c1)C(=O)c1c-2n(CCCN)c(=O)c2cc([N+](=O)[O-])ccc12
active: T-47D breast -80.3% | BT-549 breast -100% | MDA-MB-435 melanoma -90.9% | SW-620 colon -100% | MCF7 breast -87.8% | HCT-116 colon -100% | HCC-2998 colon -94.9% | KM12 colon -97.2%

CSc1nc2sc3c(c2c(=O)n1-c1ccc([N+](=O)[O-])cc1)CCCCC3
inactive: T-47D breast 89% | BT-549 breast 102% | MDA-MB-435 melanoma 97% | SW-620 colon 95.4% | MCF7 breast 86.2% | HCT-116 colon 84.4% | HCC-2998 colon 104% | KM12 colon 101%

Clc1ccc2c(c1)N(c1ncnc3ccc(-c4cnc5[nH]ncc5c4)cc13)CC2
active: T-47D breast 0.466%
inactive: BT-549 breast 22.6% | MDA-MB-435 melanoma 31.1% | SW-620 colon 47.4% | MCF7 breast 18.2% | HCT-116 colon 35.8% | HCC-2998 colon 36.6% | KM12 colon 36.4%

CCN(CC)CCSc1nc(-c2ccccc2)c(C#N)c(=O)[nH]1
active: HCC-2998 colon -6.88%
inactive: T-47D breast 93.8% | BT-549 breast 94.9% | MDA-MB-435 melanoma 103% | SW-620 colon 94.4% | MCF7 breast 104% | HCT-116 colon 105% | KM12 colon 118%

COc1cc(OC)cc(C2=C3CC[C@@H]4[C@H](CC[C@]5(C)C(=O)CC[C@@H]45)C3=CC3C(O)c4cccnc4N4C(=O)COC234)c1 (stereo not given in full)
inactive: T-47D breast 107% | BT-549 breast 94.7% | MDA-MB-435 melanoma 104% | SW-620 colon 103% | MCF7 breast 103% | HCT-116 colon 97% | HCC-2998 colon 96.6% | KM12 colon 102%

CCOC(=O)CSc1ncnc2c1c(-c1ccccc1)c(-c1ccccc1)n2-c1ccc(C)cc1
active: T-47D breast 9.51%
inactive: BT-549 breast 61.8% | MDA-MB-435 melanoma 74.2% | SW-620 colon 81.2% | MCF7 breast 52.5% | HCT-116 colon 53.5% | HCC-2998 colon 75.8% | KM12 colon 50.2%

COC(=O)c1cc(-c2ccc(OC)cc2)[nH]c1N/N=C/c1c(Cl)cccc1Cl
inactive: T-47D breast 45.5% | HCC-2998 colon 67.4%
active: BT-549 breast -9.36% | MDA-MB-435 melanoma -54.7% | SW-620 colon 9.62% | MCF7 breast 1.03% | HCT-116 colon -64.5% | KM12 colon 2.76%

COc1ccc(CC(C#N)c2cc3ccccc3[nH]2)cc1 (stereo not given)
inactive: T-47D breast 85.5% | BT-549 breast 92.8% | MDA-MB-435 melanoma 82.2% | SW-620 colon 93.6% | MCF7 breast 94% | HCT-116 colon 92.3% | HCC-2998 colon 87.5% | KM12 colon 84.7%
